# Key:
# [1] = molecular target: T1, Aspartate--tRNA(Asp/Asn) ligase (Mycobacterium tuberculosis (strain ATCC 25618 / H37Rv)) (UniProt P9WFW3); assay: Assay for Asp RNA synthetase-1 from Mycobacterium tuberculosis; assay type: functional; set-up: scale not given: direction of the effect not stated beside the values; conditions: 30 µM; note: in the data most compounds retested in dose-response had high values
# T1 sequence (whole entry): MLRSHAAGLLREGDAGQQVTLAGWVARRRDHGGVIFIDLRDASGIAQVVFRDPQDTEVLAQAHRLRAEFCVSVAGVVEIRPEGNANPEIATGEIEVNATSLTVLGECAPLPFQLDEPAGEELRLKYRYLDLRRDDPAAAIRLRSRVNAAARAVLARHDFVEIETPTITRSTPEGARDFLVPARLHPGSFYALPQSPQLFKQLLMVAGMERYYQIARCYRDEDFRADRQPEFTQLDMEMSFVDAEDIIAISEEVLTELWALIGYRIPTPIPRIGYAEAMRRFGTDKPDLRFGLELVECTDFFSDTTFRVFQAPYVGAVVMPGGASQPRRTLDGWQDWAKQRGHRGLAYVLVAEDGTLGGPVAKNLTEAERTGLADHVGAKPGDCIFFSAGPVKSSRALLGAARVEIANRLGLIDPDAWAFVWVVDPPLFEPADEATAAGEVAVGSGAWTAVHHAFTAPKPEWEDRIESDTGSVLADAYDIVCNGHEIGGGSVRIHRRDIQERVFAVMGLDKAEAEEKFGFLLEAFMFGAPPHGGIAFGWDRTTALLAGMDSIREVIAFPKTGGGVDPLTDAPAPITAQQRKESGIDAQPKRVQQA
# [2] = molecular target: Shiga toxin 2 (Escherichia coli O157:H7) (UniProt P09385+P09386); assay: E. coli 0.157:H7 Shiga Toxin SOP - stx2 screening assay; assay type: functional; set-up: scale not given: direction of the effect not stated beside the values; conditions: 30 µM
structure (smiles),measurement,setting,value
c1cncc(CN2CCc3ncnc(C4CCOC4)c3CC2)c1 (configuration not stated),Percent Effect,[1],3.1%
same,Percent Effect,[2],-17.7%
COCCc1ncc(CN2CCC(Oc3ccccc3C)CC2)cn1,Percent Effect,[1],1.13%
same,Percent Effect,[2],1.32%
Cc1ccc(-c2cc(CN3CCCC(Cn4cncn4)C3)on2)cc1 (configuration not stated),Percent Effect,[1],2.71%
same,Percent Effect,[2],-31.3%
CCc1nc(C2CCCN(C(=O)c3ccc4[nH]nnc4c3)C2)no1 (configuration not stated),Percent Effect,[1],2.74%
same,Percent Effect,[2],14.5%
Cn1cc(CN2CC[C@H](O)[C@@H]2Cc2ccncc2)cn1,Percent Effect,[1],-1.6%
same,Percent Effect,[2],-6.08%
Cc1ccc(C(=O)N2CCC3(CC2)CC(N2CCOCC2)C3)cc1,Percent Effect,[1],-1.52%
same,Percent Effect,[2],3.95%
O=C(c1nc(=O)[nH][nH]1)N1CCCC(c2cc(C(F)(F)F)[nH]n2)C1 (configuration not stated),Percent Effect,[1],-1.69%
same,Percent Effect,[2],-21.8%
Cc1cc(N2CCC(Cc3ccccc3)CC2)nc(-c2ccncc2)n1,Percent Effect,[1],-0.602%
same,Percent Effect,[2],-32.9%
CCC(NC(=O)C1CCN(S(C)(=O)=O)CC1)c1ccc(OC)c(C)c1 (configuration not stated),Percent Effect,[1],-5.17%
same,Percent Effect,[2],-11.6%
Cn1nccc1CNC(=O)Nc1cc(C(F)(F)F)c[nH]c1=O,Percent Effect,[1],0.5%
same,Percent Effect,[2],21%
O=C(NCCc1ccc(Cl)s1)NCc1nnc2n1CCC2,Percent Effect,[1],2.25%
same,Percent Effect,[2],22.9%
CSCc1cccc(S(=O)(=O)N2CCC(C)CC2)c1,Percent Effect,[1],-1.92%
same,Percent Effect,[2],4.74%
Cc1cc(C)c2nc(CN3CC[C@@H](O)C3)cc(O)c2c1,Percent Effect,[1],3.16%
same,Percent Effect,[2],7.54%
Cc1ccc(C(=O)NCCCNS(C)(=O)=O)c(=O)[nH]1,Percent Effect,[1],-3.45%
same,Percent Effect,[2],-17.7%
CC(NC(=O)N(C)Cc1ccsc1)c1ccc2c(c1)CCC(=O)N2 (configuration not stated),Percent Effect,[1],-2.72%
same,Percent Effect,[2],29%
Cc1cc(C)n(CC2CCCN2CCCS(N)(=O)=O)n1 (configuration not stated),Percent Effect,[1],-0.589%
same,Percent Effect,[2],-25.1%
Cc1cc(CNc2cc(Cl)ccc2OCCS(C)(=O)=O)no1,Percent Effect,[1],-2.26%
same,Percent Effect,[2],-0.408%
O=C1N(c2ccc(F)cc2)Cc2nc(=O)n(Cc3cccc(Cl)c3)n21,Percent Effect,[1],0.784%
same,Percent Effect,[2],-12.3%
Cc1nc(C)n(CC2CN(Cc3cccc(C(N)=O)c3)CCO2)n1 (configuration not stated),Percent Effect,[1],4.41%
same,Percent Effect,[2],-4.3%
CCOc1ccc(Cl)c(C(=O)N2CCN(C(=O)c3ccoc3C)CC2)n1,Percent Effect,[1],-4.19%
same,Percent Effect,[2],-1.17%
Cc1ccc(C(=O)CCC(=O)N2CCC(c3nncn3C)CC2)cc1,Percent Effect,[1],2.31%
same,Percent Effect,[2],-30.7%
Cc1cnn(C(C)C2CC2)c1NC(=O)c1ccncc1 (configuration not stated),Percent Effect,[1],4.07%
same,Percent Effect,[2],1.34%
Cc1ccc(CN2C[C@@H]3COC[C@H](NS(C)(=O)=O)[C@@H]3C2)o1,Percent Effect,[1],3.2%
same,Percent Effect,[2],-0.0539%
Cc1cccc(OCCC(=O)N(C)CCNS(C)(=O)=O)c1C,Percent Effect,[1],0.299%
same,Percent Effect,[2],6.1%
CC1(C)CC(N2Cc3nc(N)ncc3C2=O)CC(C)(C)N1,Percent Effect,[1],7.13%
same,Percent Effect,[2],-32.6%
Cc1ccoc1C(=O)N1CCOCC2(CCN(c3ncccn3)C2)C1 (configuration not stated),Percent Effect,[1],5.74%
same,Percent Effect,[2],8%
CCOCCC(=O)Nc1cccc(Oc2ccccn2)c1,Percent Effect,[1],5.81%
same,Percent Effect,[2],-31.9%
COC(=O)C1CCN(c2cncc(-n3nc(C)cc3C)n2)CC1,Percent Effect,[1],8.26%
same,Percent Effect,[2],-51.5%
CCc1cccc(N2CCC(NC(=O)c3cc[nH]n3)CC2)c1,Percent Effect,[1],7.15%
same,Percent Effect,[2],18.9%
CN(C)C(=O)[C@@H]1CCO[C@@H]2CCN(CCc3ccccc3)C[C@@H]21,Percent Effect,[1],-3.08%
same,Percent Effect,[2],1.17%
Nc1nc(C2CCN(C(=O)c3cncs3)CC2)cs1,Percent Effect,[1],-0.134%
same,Percent Effect,[2],-3.12%
CC(C)c1nnc(CN2CCCC2Cn2cncn2)o1 (configuration not stated),Percent Effect,[1],-1.37%
same,Percent Effect,[2],-22.4%
CC1=N[C@@]2(CC[C@@H]3CN(S(=O)(=O)N(C)C)C[C@@H]32)C(=O)N1CC(C)C,Percent Effect,[1],6.65%
same,Percent Effect,[2],-4.62%
CC(C)Nc1nc2c(cc1C(=O)NCC1CC1)CCNCC2,Percent Effect,[1],0.611%
same,Percent Effect,[2],2.86%
CC(c1cccnc1)N(C)Cc1csc(-c2ccccn2)n1 (configuration not stated),Percent Effect,[1],-4.49%
same,Percent Effect,[2],-14.1%
Cc1noc(C)c1CN1CC[C@H]2OCC[C@@H](C(=O)NCC3CC3)[C@@H]2C1,Percent Effect,[1],-1.49%
same,Percent Effect,[2],-13.8%
Cc1ccccc1NS(=O)(=O)c1cc2c(c(C(=O)O)c1)OCCO2,Percent Effect,[1],-0.815%
same,Percent Effect,[2],29.1%
CCOCCN1CCn2c(C)nnc2C1,Percent Effect,[1],1.76%
same,Percent Effect,[2],-30.6%
COc1ncccc1NC(=O)c1cccc(C)n1,Percent Effect,[1],1.43%
same,Percent Effect,[2],-22.7%
CCn1c(CN(C)C)nnc1C1CCN(Cc2cccc(OC)c2)CC1,Percent Effect,[1],0.565%
same,Percent Effect,[2],-66.9%
Cc1ccccc1OCCC(=O)N1CCCC(n2cncn2)C1 (configuration not stated),Percent Effect,[1],-3.32%
same,Percent Effect,[2],2.85%
CN(C)C(=O)CS(=O)(=O)Cc1cc(Cl)c2c(c1)OCO2,Percent Effect,[1],0.927%
same,Percent Effect,[2],25.6%
CCn1cnnc1CNC(=O)N1CCN(Cc2ccccc2)CC1,Percent Effect,[1],-0.692%
same,Percent Effect,[2],8.37%
Cc1ccoc1C(=O)NC1CCN(Cc2cccc3c2OCCO3)CC1,Percent Effect,[1],-2.4%
same,Percent Effect,[2],-34.8%
O=C(c1cn(-c2cc(N3CCSCC3)ncn2)cn1)N1CCSCC1,Percent Effect,[1],-8.02%
same,Percent Effect,[2],1.44%
Cc1cc(C(=O)NCc2cccnc2OC(C)C)no1,Percent Effect,[1],-2.27%
same,Percent Effect,[2],26.9%

# Reference: ChEMBL document CHEMBL3988442, “University of Dundee, Small-Polar-MMV Screening Library” (2021)
